The supplement of paper PMC3334620
In all, about 33,000 sequences were measured (“E-score (-0.5 to 0.5)”: median about -0.043, highest 2% from about 0.37 on). What follows is part of a selection rich in the highest values, with near analogues and random picks from the rest.

target: T1, Upc2 (UniProt Q12151); experiment: PBM E-score (8-mer binding enrichment) (E-score (-0.5 to 0.5)); higher = stronger / more preferred TF binding; conditions: protein concentration: 200 nM; construct: GST-full length
T1 sequence: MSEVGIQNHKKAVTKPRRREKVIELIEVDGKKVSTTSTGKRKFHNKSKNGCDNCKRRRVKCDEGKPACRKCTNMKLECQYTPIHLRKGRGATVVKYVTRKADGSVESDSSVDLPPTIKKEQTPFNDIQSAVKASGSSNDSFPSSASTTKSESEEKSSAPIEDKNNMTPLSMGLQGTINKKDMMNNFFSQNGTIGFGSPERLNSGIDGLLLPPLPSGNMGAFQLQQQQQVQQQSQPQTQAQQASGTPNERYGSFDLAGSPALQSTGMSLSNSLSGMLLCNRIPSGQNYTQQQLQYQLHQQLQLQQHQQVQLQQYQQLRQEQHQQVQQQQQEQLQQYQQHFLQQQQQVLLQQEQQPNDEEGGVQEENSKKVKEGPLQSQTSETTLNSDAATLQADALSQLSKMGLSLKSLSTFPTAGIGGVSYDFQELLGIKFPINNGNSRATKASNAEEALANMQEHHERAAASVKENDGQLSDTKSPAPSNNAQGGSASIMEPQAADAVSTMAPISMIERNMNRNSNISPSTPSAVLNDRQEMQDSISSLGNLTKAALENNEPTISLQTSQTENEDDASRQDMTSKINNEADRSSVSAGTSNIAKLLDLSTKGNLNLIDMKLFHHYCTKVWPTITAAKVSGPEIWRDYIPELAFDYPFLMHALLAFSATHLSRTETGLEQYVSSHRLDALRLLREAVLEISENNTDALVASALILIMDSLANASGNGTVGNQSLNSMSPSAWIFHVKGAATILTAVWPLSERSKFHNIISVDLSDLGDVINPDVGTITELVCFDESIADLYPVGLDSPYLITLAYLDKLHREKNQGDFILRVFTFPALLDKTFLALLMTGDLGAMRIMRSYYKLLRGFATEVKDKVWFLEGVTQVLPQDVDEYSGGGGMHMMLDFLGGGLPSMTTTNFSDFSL
Method in brief: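 GST-tagged yeast TFs (full-length or DNA-binding domain) were made by PURExpress in vitro transcription/translation and applied at about 100-200 nM to universal all-10-mer Agilent arrays. The arrays were made double-stranded by primer extension, on fresh or once-stripped slides. Bound protein was detected with fluorescent anti-GST, and scans were normalised with masliner. Each ungapped eight-base word, pooled with its reverse complement, received an E-score (modified Wilcoxon-Mann-Whitney statistic) from the Universal PBM Analysis Suite.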

Sequence	PBM E-score
CATGGCTC	-0.0993
GGTGTCAA	-0.169
CACCTCCC	-0.174
CAGTCGCC	-0.196
AGCGTACA	0.301
CCCGTACA	0.398
CAGAACGA	0.399
ATGTACTG	-0.177
GAAGAAGC	-0.195
ATCGTAGG	0.165
ACTGTAGG	-0.117
ACTATACT	0.152
AGCTATGG	-0.158
CAATACGG	0.196
AAAAAACA	-0.00292
AGTTATAC	0.333
AAGTACGT	0.154
AAAGGGCC	-0.285
CGGATACG	0.408
ACACCGTA	0.321
ACTAACCT	0.042
CGTACAAC	0.439
AAAGCATC	0.0386
AGTCGTTG	0.0644
ATAGGCGG	-0.0532

Sequence	PBM E-score
GACTCGAA	-0.194
AGTCTTTA	-0.0445
CGTCGTAG	0.37
AGTAAAAG	0.168
CATCAGCC	-0.104
CTCGCTTA	0.423
CTATATAC	0.358
AAGACTTG	-0.00965
CAAGCCTA	-0.0953
GTGAGAAC	-0.188
AGTTTGGA	-0.014
TCGTAAGA	0.399
GCCGAGAA	0.068
ACTTACGG	0.194
AGTACAAC	-0.0045
AGAAGTTG	0.0297
AAATACGT	0.109
ATCATACA	0.0941
CGTTTACA	0.441
TCAGACAA	-0.17
AACGTAAC	0.245
ATATGGTA	0.158
CTTTAAAG	-0.114
AGAGGCAC	-0.00593
CCGTAACA	0.22

Sequence	PBM E-score
TCTCGTCA	-0.0265
ACACGATG	0.166
CACGTATG	0.236
ACTTCTGA	-0.307
CGTTCAGC	0.396
CTATACCC	0.0307
ACGAGCCT	0.396
CGGGAACC	-0.12
TAGTACCA	-0.148
TAAGGCCA	-0.013
AAAGGGGC	-0.127
AGAATAGC	-0.229
CGCCTTGC	-0.288
CCAAGCTA	-0.182
ACGTTTAA	0.407
GTCTCACA	-0.0791
CCGTATAC	0.475
TAATGTAA	-0.0142
AACGAAAG	0.383
AGCGAGAG	0.229
CATATACG	0.463
GCAACTGA	0.0086
GACGATAC	0.124
CGCTATAC	0.392
AACTACCT	-0.152

Sequence	PBM E-score
GACGCCAA	-0.0565
AACGTACA	0.266
CACACTTA	-0.00527
CAACGAGA	0.314
CTGTTTAA	0.0306
AGCATTAT	-0.183
CGTTTGGC	0.409
ATTTTACC	0.00835
ACTCTACT	0.0626
CCGAAGAA	-0.127
CGCTGCAC	-0.0173
ACATACGA	0.476
GCATACAA	-0.0164
AACCACAA	-0.077
AAACGGGA	0.369
GCATACGA	0.47
CATAGTAC	0.0276
ACATAGTG	-0.128
GGAGTGAC	-0.0854
GACGAGTC	0.0657
GACGAACA	0.0681
CACCATGC	-0.295
AGAATCAG	-0.0805
CATACGAC	0.466
CCTCGGAC	0.199

Sequence	PBM E-score
ACTAAGAA	-0.0494
TACGAGTA	0.453
ACTGAACA	0.0269
GACGACTA	-0.171
ATATATAA	0.141
CAGTTTCA	-0.223
GTGTCGTA	0.44
ATTACGTA	0.309
GTGTTCAA	-0.00045
AAATACTC	-0.0601
GAAATTCC	-0.186
AGCTCACT	-0.138
CTGACGTA	0.164
AACGAGTA	0.437
CTAGAGCA	-0.192
AGTTCTCA	-0.107
CTTCGTAC	0.458
TGAACTCA	-0.00504
AGTATACC	0.124
TCGTACAA	0.487
ACGTATAG	0.433
ATCCGAGG	0.18
ATACGGTC	0.418
CCTGAAGC	-0.175
GTGAACAA	0.128

Sequence	PBM E-score
TGTACCAA	0.03
CGATACAA	0.0776
AGCTGTAT	-0.0312
AGTTGGCA	0.0278
AATCGTGC	0.229
AGCCAACA	-0.098
ACGTACAA	0.309
CCTATACG	0.487
ATTCGTGC	-0.094
CGTAAAGA	0.412
TCGAGAGA	0.0401
CAGTTTAG	-0.0566
CTCAACAC	-0.0233
CACGATTC	0.258
CTCTCGAA	-0.0265
AACAATCA	-0.0313
ACCATACC	-0.0989
CGTATGCA	0.377
CCTTGTCC	-0.205
AGAGTGCC	-0.209
CACGAGCA	-0.0761
GTAAAGCA	0.223
CTCACGAC	-0.146
CACGATAA	0.074
CGCCTTAC	0.155

Sequence	PBM E-score
GAACGATC	0.429
ACGTAAGA	0.146
CGTTCGGA	0.265
AAGCGGCT	-0.0364
CGACCGTC	-0.0557
AGTTTAAC	0.174
AACCCAAC	0.00517
CTCCTTAC	0.112
ACACGACA	0.221
TGCGTACA	0.318
ATGTATAC	0.263
ATGGGCCC	-0.0858
CTATACTC	0.0215
ACACGAGG	0.248
AAGAGGCT	-0.257
AGTATGCA	-0.3
CGGAACGC	0.243
AGACGATC	-0.0293
AATCGTTC	0.396
GCCGTTAA	0.292
ACCCGCTG	-0.245
AACCGTAC	0.311
ACCGTTTA	0.458
CCTATGGC	-0.195
ATCTGGTA	0.044

Sequence	PBM E-score
GCTACGAA	0.395
GTGTACTA	0.127
AACGGTTC	0.166
AACGATAT	0.39
CCTTACGA	0.407
GACGAAGC	0.00181
AGTATAGA	0.137
GGGTACGA	0.465
AAGATGCC	0.00959
ACTCTGGG	-0.181
CATTAAGC	0.0328
GCAGTTTA	0.0629
ACTTATGG	-0.159
CCCAGCCC	-0.217
ACGAAACT	0.382
CGTTATAC	0.367
GAAGCAGA	-0.244
CTACGGTC	0.109
CCATCGTC	-0.0745
GGGTGCAC	-0.128
ATCAGACG	0.0965
GAATGCCC	0.0462
ACCGCTAC	0.14
CGCGTATA	0.451
ACAGCGGT	-0.15

Sequence	PBM E-score
GCTAAACC	0.03
GATTGTGA	-0.112
GAGTGAGA	-0.214
ACTTACGC	-0.0998
ATAGTATG	0.0124
GGTTCGAA	0.0921
ATAGTCTG	-0.124
CACGTACA	0.272
AAGTATAC	0.306
ACGTGCTA	0.207
ACGTTTAG	0.397
AAAACCAC	-0.0422
CCGAGGCA	-0.0905
ATTCAAAA	0.0167
CGTATAGA	0.48
CTAGCCCA	-0.335
CGTATCAG	0.381
ACTCAGTA	0.18
GGTACTAC	0.0298
AAGATTGT	0.00873
CCGAGGTC	0.0232
AACGTCGT	0.38
CGTACCAC	0.407
CCACAGCG	-0.302
AGCGAACT	0.0961

Sequence	PBM E-score
AAGCTGCG	-0.0191
CCCGTTTA	0.456
CTAACGAC	0.279
CTCAGCTC	-0.114
ATGATCCG	-0.0506
CGTTTAAA	0.47
GCGCTTAA	0.173
CCTCACGA	-0.219
ATCGATGA	-0.0519
AGCTATAC	0.309
TGTATCAA	-0.0549
AGTACCGA	-0.0766
ATTTCGTA	0.431
CTACAACC	0.0888
CGTCGTCC	-0.154
GAGTACGA	0.375
ACCATTAC	0.17
AGTTACGA	0.383
AGCTGCAT	-0.108
AAGATCGT	0.371
AGACCGTA	0.287
ACCGAAAG	0.108
GCCACATA	-0.153
AGTACCTA	-0.109
GCAGATCA	-0.161

Sequence	PBM E-score
CACCTAGG	-0.103
AACCATAA	-0.0292
ATGATCTA	-0.00479
ACCGATGA	0.0812
CAATACGC	0.0949
AGCGATAA	0.0894
GTCTCGAA	-0.0265
CCACTTCG	0.0558
CTATACGC	0.458
AATTCGTC	0.0116
ATGTCGTG	-0.0693
GGTTTAAC	0.138
CGTATCAC	0.364
AATGGTGT	-0.0602
AGGTATAT	-0.0562
CGGGCATC	0.0742
ACGAGGTA	0.382
CTCTCTTC	-0.29
ACTGAGAT	-0.184
AGTACATA	-0.0422
AACTATGC	0.051
ATGTGAAT	0.12
ATACGTAC	0.339
AGTGCTAT	-0.0648
CCATCAAG	-0.12

Sequence	PBM E-score
ACATACGC	0.281
AGAACGAA	0.376
CTTTTGGA	-0.147
GATCTCCC	-0.162
ATCCCCTC	-0.0985
CTACGATA	0.31
ACAAATCT	0.0248
CCAACGAG	0.091
ACGACCGC	0.359
CGGGTACC	-0.158
AGACGAAC	0.29
AGAGCGTA	0.223
CGTACGTC	0.338
AGCCAAAA	-0.178
ACTGAACG	0.395
CTACGAGC	0.393
GCGTTCCA	0.11
AGTGAGTC	-0.211
AGAGGACG	-0.0919
CTCCCAAA	-0.0646
AGTAAACG	0.442
AACACCTT	0.0752
GCCGTTCA	0.31
CCGATGGA	0.109
CCCCAAGG	-0.378

Sequence	PBM E-score
ACACGGTG	-0.0718
TACAGCAA	0.138
ACGAGCTC	0.404
AACCCTCT	-0.202
CCTTACTA	0.029
AGTAAAGC	-0.0204
CACGAACA	0.0853
AACGATCG	0.383
GGTAAACA	0.111
AACGAGCA	0.444
TTACTCAA	0.0201
CCGGAACA	-0.189
AGGGAACA	-0.22
CACCGTAA	0.32
ATACGGAG	0.411
CACGATCG	0.125
CGCCCTAG	-0.158
CCTCATAG	-0.226
TCACGACA	-0.138
GCAACGAA	0.314
CACGATGA	0.169
CAGACCAG	-0.0598
CGCGAGAA	0.0746
CTACGGGC	-0.0221
ACGAACGA	0.435

Sequence	PBM E-score
CGTAGTAG	0.108
CGCAAATA	0.0612
AACGAACG	0.419
CCTCGTGC	0.0326
GTTAAAAA	0.11
ATGAACGC	0.14
CGACACAG	0.122
TACGAGGA	0.464
CAGAATTC	-0.03
CCAATGGC	-0.226
AACGAGTG	0.414
ATTAAACG	0.461
CACGACGC	0.0689
ATACGGAC	0.394
ATTAACGA	0.424
CGCTAAAC	0.345
AGCTTGAT	-0.129
CCGTTCCG	0.323
TGTCGACA	0.063
